{"source": "PubChem BioAssay AID720517", "about": "(National Center for Advancing Translational Sciences (NCATS), 2013)", "note": "Results filed as inconclusive are left out. The source made the active and inactive calls. Calls follow the shape of the dose curve; as a rule, active = well fitted activation curve with a large enough effect; inconclusive = small, poorly fitted or top-dose-only effect; inactive = flat fitted curve, though single readings scatter.", "data": [{"assay": "qHTS for Inhibitors of Cell Surface uPA Generation: FP59 Counterscreen for Cherry-picked Compounds; also: 0% is about no effect", "conditions": "FP59 anthrax toxin cytotoxicity counterscreen, cells; series mostly up to 115 µM; activity (protection from FP59): at the top concentration", "values": [{"compound": "COc1ccc(-c2cc(-c3ccccc3)nc3ncnn23)cc1", "activity (protection from FP59)": "-1.42% (inactive)"}, {"compound": "CC1Cc2nc(SCC(=O)Nc3ccc4c(c3)OCO4)n(-c3ccc(F)cc3)c(=O)c2S1", "note": "(centres undefined)", "activity (protection from FP59)": "-1.41% (inactive)"}, {"compound": "Cc1nc(NC2CCCCC2)c2nnn(Cc3ccccc3Cl)c2n1", "activity (protection from FP59)": "3.83% (inactive)"}, {"compound": "Cc1ccc(N2C(=O)CC(N3CCN/C3=C3\\CC/C(=C\\c4ccccc4)C3=O)C2=O)cc1", "note": "(centres undefined)", "activity (protection from FP59)": "-1.33% (inactive)"}, {"compound": "CN1CCN(c2ccc(S(=O)(=O)N3CCOCC3)cc2NC(=O)CSCc2ccccc2)CC1", "activity (protection from FP59)": "1.22% (inactive)"}, {"compound": "O=C(C1CCCCN1S(=O)(=O)c1ccc(F)cc1)N1CCN(c2ccccc2F)CC1", "note": "(centres undefined)", "activity (protection from FP59)": "-0.0276% (inactive)"}, {"compound": "Cc1cc2c(cc1S(=O)(=O)Nc1ccc(F)cc1)n(C)c(=O)c(=O)n2C", "activity (protection from FP59)": "-0.932% (inactive)"}, {"compound": "Cc1ccc(Nc2nc(Cl)c(C=O)s2)cc1", "activity (protection from FP59)": "-0.509% (inactive)"}, {"compound": "N#CCCN(C(=O)COC(=O)c1ccc2c(c1)NC(=O)CS2)c1ccc2c(c1)OCCO2", "activity (protection from FP59)": "-1.28% (inactive)"}, {"compound": "CCN(C(=O)c1c(C)noc1C)c1c(N)n(Cc2ccccc2)c(=O)[nH]c1=O", "activity (protection from FP59)": "-1.27% (inactive)"}, {"compound": "O=C(c1cc([N+](=O)[O-])cc([N+](=O)[O-])c1)N(c1ccccn1)c1ccccn1", "activity (protection from FP59)": "-1.05% (inactive)"}, {"compound": "O=C(O)CNS(=O)(=O)c1ccc2c(c1)Cc1cc(S(=O)(=O)NCC(=O)O)ccc1-2", "activity (protection from FP59)": "-1.23% (inactive)"}, {"compound": "CCc1ccc(NC(=O)Cn2cnc([N+](=O)[O-])c2)cc1", "activity (protection from FP59)": "-0.991% (inactive)"}, {"compound": "O=c1[nH]c(SCc2cccc(Cl)c2)nc2ccccc12", "activity (protection from FP59)": "-1.21% (inactive)"}, {"compound": "Nc1cc(=O)[nH]c(SCC(=O)Nc2cccc([N+](=O)[O-])c2)n1", "activity (protection from FP59)": "-1.38% (inactive)"}, {"compound": "O=C1CC(/C=C/c2ccc(Cl)cc2)=Nc2ccccc2N1", "activity (protection from FP59)": "13% (inactive)"}, {"compound": "Cc1nn2c(=O)cc(CSc3nc4ccccc4[nH]3)nc2s1", "activity (protection from FP59)": "-1.07% (inactive)"}, {"compound": "C/C(=N\\NC(=O)c1cccc([N+](=O)[O-])c1)c1cccnc1", "activity (protection from FP59)": "-1.46% (inactive)"}, {"compound": "COc1ccc(NC(=O)c2cccnc2N2CCOCC2)cc1", "activity (protection from FP59)": "-1.54% (inactive)"}, {"compound": "COc1ccc(S(=O)(=O)c2c(O)c3ccc(C(=O)Nc4ccccc4)cc3[nH]c2=O)cc1", "activity (protection from FP59)": "-1.37% (inactive)"}, {"compound": "Cc1ccc(S(=O)(=O)N(C)c2ccc(OC(=O)c3ccc(=O)[nH]c3)cc2)cc1", "activity (protection from FP59)": "-1.51% (inactive)"}, {"compound": "O=C(CSc1ccc(Cl)cc1)N1CCCC1", "activity (protection from FP59)": "-1.54% (inactive)"}, {"compound": "CCN(C(=O)CSc1ncnc2sccc12)c1c(N)n(Cc2ccccc2)c(=O)[nH]c1=O", "activity (protection from FP59)": "-1.34% (inactive)"}, {"compound": "C[C@H](CO)N1C[C@H](C)[C@@H](CN(C)C(=O)Nc2ccccc2)Oc2ccc(NC(=O)Cn3cnnn3)cc2C1=O", "activity (protection from FP59)": "-1.34% (inactive)"}, {"compound": "O=C(NCCN1CCOCC1)c1ccccc1Cl", "activity (protection from FP59)": "-1.25% (inactive)"}, {"compound": "CC(C)Cn1cnc2c(N)nc3ccccc3c21", "activity (protection from FP59)": "-0.237% (inactive)"}, {"compound": "COCCN1C(=O)C(=O)/C(=C(/O)c2ccc(S(=O)(=O)N3CCOCC3)cc2)C1c1cccc([N+](=O)[O-])c1", "note": "(centres undefined)", "activity (protection from FP59)": "-1.51% (inactive)"}, {"compound": "CN(C)c1ccc(S(=O)(=O)N2CCC(Cc3ccccc3)CC2)cn1", "activity (protection from FP59)": "0.212% (inactive)"}, {"compound": "COc1cc(C2/C(=C(\\O)c3ccc4c(c3)CC(C)O4)C(=O)C(=O)N2CC2CCCO2)cc(OC)c1OC", "note": "(centres undefined)", "activity (protection from FP59)": "-1.41% (inactive)"}, {"compound": "COc1ccc([C@H]2[C@H](C(=O)OC(C)(C)C)N3N=Cc4ccccc4C3C23C(=O)c2ccccc2C3=O)cc1OC", "note": "(some centres undefined)", "activity (protection from FP59)": "5.17% (inactive)"}, {"compound": "COc1ccc(-c2cccc(-c3cc(=O)oc4cc(OC)c(OC)c(OC)c34)c2)cc1", "activity (protection from FP59)": "1.16% (inactive)"}, {"compound": "COc1cc(CN2CCN(S(=O)(=O)c3ccccc3)CC2)cc(OC)c1OC", "activity (protection from FP59)": "-1.15% (inactive)"}, {"compound": "CC1CCCC(NC(=O)CNC(=S)N(Cc2ccccc2)Cc2cccs2)C1C", "note": "(centres undefined)", "activity (protection from FP59)": "7.33% (inactive)"}, {"compound": "COc1ccc(N(C(C)C(=O)NN=C2CCCC2)S(C)(=O)=O)cc1", "note": "(centres undefined)", "activity (protection from FP59)": "-1.4% (inactive)"}, {"compound": "COc1ccc(CC(=O)OCC(=O)NNC(=O)c2ccccc2)cc1", "activity (protection from FP59)": "-1.53% (inactive)"}, {"compound": "O=C(/C=C/c1cccc(F)c1)Nc1cc(S(=O)(=O)N2CCOCC2)ccc1Cl", "activity (protection from FP59)": "-0.397% (inactive)"}, {"compound": "CCCS(=O)(=O)c1ccc(COC(=O)Cc2ccc([N+](=O)[O-])cc2)cc1", "activity (protection from FP59)": "-0.901% (inactive)"}, {"compound": "O=C(NNC(=O)c1ncc(Cl)c(Cl)c1Cl)c1ccc(F)cc1", "activity (protection from FP59)": "0.837% (inactive)"}, {"compound": "Cc1ccc(C)c(NC(=O)CCN2CCN(c3ccccc3F)CC2)c1", "activity (protection from FP59)": "-1.28% (inactive)"}]}]}
